Assay results taken from PubChem BioAssay (NCI).
The panel holds about 83,000 compounds, 20% with a hit somewhere; the sample as a whole holds those more often.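 Step 1: grow cells in 96-well plates. Step 2: add test compound at a single concentration. Step 3: incubate 48 h. Step 4: record percent growth.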 Unmarked numbers belong to inactive results. Active and inactive are the calls of the source. The calls were made as follows: active = growth percent below 10; inactive = the rest.

Assays:
Assay in all cases: NCI-60 one-dose screen, 48 h (100 = growth as untreated, 0 = no growth, -100 = all killed)
Settings in all cases: 10 µM unless noted
[1] = system: HCT-15 colon
[2] = system: HT29 colon
[3] = system: SNB-19 CNS
[4] = system: U251 CNS
[5] = system: PC-3 prostate
[6] = system: SK-MEL-5 melanoma
[7] = system: UACC-62 melanoma
[8] = system: LOX IMVI melanoma
[9] = system: SK-MEL-28 melanoma
[10] = system: SK-MEL-2 melanoma
[11] = system: EKVX NSCLC
[12] = system: SN12C renal
[13] = system: UO-31 renal
[14] = system: TK-10 renal
[15] = system: ACHN renal
[16] = system: CAKI-1 renal
[17] = system: A498 renal
[18] = system: CCRF-CEM leukemia
[19] = system: MOLT-4 leukemia

Structure (SMILES)	growth [1]	growth [2]	growth [3]	growth [4]	growth [5]	growth [6]	growth [7]	growth [8]	growth [9]	growth [10]	growth [11]	growth [12]	growth [13]	growth [14]	growth [15]	growth [16]	growth [17]	growth [18]	growth [19]
O=C(N/N=C/C=C\c1ccccc1)C(=O)N/N=C/C=C/c1ccccc1	108%	110%	120%	107%	109%	110%	114%	94%	115%	109%	111%	92.6%	91.3%	104%	125%	105%	127%	108%	109%
CC(C)CSc1nc(NN)c(C#N)c(-c2ccc(F)cc2)n1	46.9%	103%	60.8%	60.2%	56.7%	50.3%	56%	54.4%	85%	67.9%	89.4%	79.9%	55.8%	92.1%	60.6%	67.9%	68.2%	61.6%	80.3%
O=c1[nH]c2ccc(Br)cc2c2c1C(c1ccc(Cl)cc1)c1c(ncn3nc(-c4ccco4)nc13)O2 (centres undefined)	64.9%	73%	75.8%	80.8%	72.1%	67.4%	59.8%	76.7%	91.1%	89.1%	48.8%	74.3%	35%	110%	65.4%	46.3%	59.6%	73.9%	88.1%
O=C(NS(=O)(=O)c1ccccc1)n1cc(-c2ccncc2)c(-c2ccc(Cl)c(O)c2)n1	103%	100%	111%	110%	93.4%	100%	59%	79.9%	63%	64%	104%	97.4%	112%	101%	86.8%	99%	106%	89.8%	82.7%
N=c1ccc2nc3ccc(N)cc3sc-2c1	27.3%	41.3%	4.78% (active)	6.47% (active)	7.2% (active)	-80.3% (active)	16.4%	3.98% (active)	57.1%	50.9%	47.9%	6.7% (active)	69.1%	11.9%	55.2%	46.4%	70.6%	21.3%	8.58% (active)
O=C(NNC(=O)N1c2ccccc2C=Cc2ccccc21)c1ccccc1	101%	103%	100%	109%	98.5%	104%	101%	104%	102%	119%	91.7%	102%	96%	96%	102%	97.3%	103%	98.9%	102%
COc1ccc(Cn2cc3c(c2-c2cc(OC)c(OC)c(OC)c2)CCc2cnoc2-3)cc1	17.5%	11%	44.3%	29.3%	25.7%	17%	40.5%	38.1%	45%	42.8%	34.8%	34.6%	30.4%	73.8%	33.1%	21.2%	3.83% (active)	12.9%	23.3%
Brc1cccc(-c2cc(-c3ccc4nccnc4c3)[nH]n2)c1	9.57% [25 µM] (active)	5.66% [25 µM] (active)	30.5% [25 µM]	21.7% [25 µM]	27% [25 µM]	20.9% [25 µM]	38.1% [25 µM]	18.6% [25 µM]	64.9% [25 µM]	46.3% [25 µM]	16% [25 µM]	35.5% [25 µM]	38.8% [25 µM]	52.1% [25 µM]	39.6% [25 µM]	29.4% [25 µM]	-9.23% [25 µM] (active)	15.3% [25 µM]	30.2% [25 µM]
Cc1ccc(S(=O)(=O)NCCCNc2cc(-c3cn(C(C)(C)C)nc3-c3cccc(O)c3)ccn2)cc1	16.5%	12.8%	80%	58.1%	39.6%	42.8%	66.8%	13.5%	60.6%	70.4%	61%	64.6%	73.2%	107%	62.4%	59.7%	85.1%	52.4%	49.1%
O=C(O)c1cn(C2CC2)c2cc(N3CCN(C(=O)/C=C/c4ccc(Cl)cc4)CC3)c(F)cc2c1=O	51.6%	82.1%	82.8%	77.7%	72.6%	64.8%	61.7%	22%	66.5%	98.8%	80.4%	70.5%	-62.8% (active)	105%	76.7%	73.8%	29%	64.8%	57.8%
CC(=O)Oc1csc(N(C(C)=O)c2cc(C(=O)O)cc(C(=O)O)c2)n1	92.8%	104%	97.2%	88.5%	-100% (active)	94%	94.2%	90.2%	106%	106%	76.2%	98.8%	92.7%	105%	104%	101%	70.5%	1.74% (active)	109%
Cc1cc(N/N=C/c2nc(-c3ccc(Br)cc3)oc2C)c2cc(Cl)ccc2n1	37.9%	13.5%	60.1%	13.9%	80.7%	92.6%	82.9%	20.8%	60.7%	110%	95.7%	48.4%	86.6%	114%	86.9%	96.2%	85.5%	-16.6% (active)	3.49% (active)
CC(C)C(C(=O)NCCN1CCOCC1)N1C(=O)/C(=C/c2ccc(Br)cc2)SC1=S (centres undefined)	99.9%	109%	92.5%	98%	90.1%	98.2%	87.8%	99%	96.9%	93.9%	104%	93.8%	84.9%	121%	101%	97.9%	96.8%	97.8%	102%
Cc1cc(N/N=C/c2nc(-c3ccccc3)oc2C)c2cc(Cl)ccc2n1	-83.3% (active)	-78.1% (active)	-31.2% (active)	-76.9% (active)	-61.1% (active)	20.4%	86.3%	-76.8% (active)	-96.4% (active)	110%	-59.4% (active)	-84.9% (active)	-99.2% (active)	-76.3% (active)	-80.1% (active)	14.4%	68.4%	-34.6% (active)	-39.2% (active)
CCOC(=O)/C(C#N)=C1/C(=O)Nc2ccccc21	106%	112%	104%	113%	94.2%	115%	103%	99%	115%	122%	117%	96.3%	71.1%	130%	102%	99.4%	132%	67.1%	138%
COc1ccc(Nc2nn3c(C)cc(C)nc3c2C(=O)Nc2ccc(C)cc2)c(OC)c1	101%	101%	101%	94.8%	98.8%	103%	93%	109%	94.4%	92.7%	103%	98.4%	82%	107%	101%	95.7%	117%	106%	107%
